Reference: PubChem BioAssay (NCATS)
Inconclusive results are not listed. The source made the active and inactive calls. Unless noted, the call rests on the fitted dose curve; in most records, active means well fitted curve in the direction sought with a large enough effect; inconclusive means small, poorly fitted or top-dose-only effect, or another doubt; inactive means no such curve, though single readings can be large; an effect the other way counts as inactive or inconclusive.

Key:
[1] = qHTS for Inhibitors of Plasmodium falciparum (DD2) proliferation (AID 504314);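 further: parasite DNA measured by SYBR Green fluorescence after red cell lysis; plate controls were DMSO vehicle for no effect and artemisinin wells for full effect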
Outline: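 SYBR Green growth assay: 72 h compound exposure of infected red cells (2.5% hematocrit, 0.3% parasitemia), then lysis and overnight dye staining, fluorescence 485/535 nm. Values scaled between DMSO and 0.29 uM artemisinin controls.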

[2] = qHTS for Inhibitors of Plasmodium falciparum (GB4) proliferation (AID 504315);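 further: 0% = DMSO vehicle and -100% = 0.29 µM artemisinin control; nearly all actives have a fitted effect of over 50% in size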
Outline: (§1)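 Parasite growth measured as SYBR Green DNA fluorescence (ex 485, em 535 nm) after overnight lysis following 72 h culture at 37 °C, 0.3% parasitemia, 2.5% hematocrit. Values normalized against DMSO and 0.29 uM artemisinin controls, with plate-stack correction.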

[3] = qHTS for Inhibitors of Plasmodium falciparum (7G8) proliferation (AID 504316);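 further: series mostly up to about 6.7 µM; 0% = DMSO vehicle and -100% = 0.29 µM artemisinin full kill; nearly all actives have a fitted effect of over 65% in size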
Outline: as §1

[4] = qHTS for Inhibitors of Plasmodium falciparum (HB3) proliferation (AID 504318);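 further: 0% = DMSO vehicle and -100% = artemisinin control; nearly all actives have a fitted effect of over 60% in size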
Outline: as §1

[5] = qHTS for Inhibitors of Plasmodium falciparum (CP250) proliferation (AID 504320);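 further: plate controls were DMSO vehicle for no effect and 0.29 µM artemisinin control for full effect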
Outline: as §1

[6] = biological target: Atrial natriuretic peptide receptor 1 (Homo sapiens) (UniProt P16066); experiment: Natriuretic polypeptide receptor (hNpr1) antagonism - Pilot CMLD screen (AID 1347052; calls by dose curve;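 further: HEK293 cells with hNpr1 stimulated by hNppA peptide at 0.1 nM; cGMP level read as GloSensor luciferase luminescence after agonist stimulation; series mostly up to about 9.2 µM; on the % scale 0 is the no-effect control and ±100 the full control effect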)
Sequence of Atrial natriuretic peptide receptor 1 (Homo sapiens) (P16066 whole entry, looked up): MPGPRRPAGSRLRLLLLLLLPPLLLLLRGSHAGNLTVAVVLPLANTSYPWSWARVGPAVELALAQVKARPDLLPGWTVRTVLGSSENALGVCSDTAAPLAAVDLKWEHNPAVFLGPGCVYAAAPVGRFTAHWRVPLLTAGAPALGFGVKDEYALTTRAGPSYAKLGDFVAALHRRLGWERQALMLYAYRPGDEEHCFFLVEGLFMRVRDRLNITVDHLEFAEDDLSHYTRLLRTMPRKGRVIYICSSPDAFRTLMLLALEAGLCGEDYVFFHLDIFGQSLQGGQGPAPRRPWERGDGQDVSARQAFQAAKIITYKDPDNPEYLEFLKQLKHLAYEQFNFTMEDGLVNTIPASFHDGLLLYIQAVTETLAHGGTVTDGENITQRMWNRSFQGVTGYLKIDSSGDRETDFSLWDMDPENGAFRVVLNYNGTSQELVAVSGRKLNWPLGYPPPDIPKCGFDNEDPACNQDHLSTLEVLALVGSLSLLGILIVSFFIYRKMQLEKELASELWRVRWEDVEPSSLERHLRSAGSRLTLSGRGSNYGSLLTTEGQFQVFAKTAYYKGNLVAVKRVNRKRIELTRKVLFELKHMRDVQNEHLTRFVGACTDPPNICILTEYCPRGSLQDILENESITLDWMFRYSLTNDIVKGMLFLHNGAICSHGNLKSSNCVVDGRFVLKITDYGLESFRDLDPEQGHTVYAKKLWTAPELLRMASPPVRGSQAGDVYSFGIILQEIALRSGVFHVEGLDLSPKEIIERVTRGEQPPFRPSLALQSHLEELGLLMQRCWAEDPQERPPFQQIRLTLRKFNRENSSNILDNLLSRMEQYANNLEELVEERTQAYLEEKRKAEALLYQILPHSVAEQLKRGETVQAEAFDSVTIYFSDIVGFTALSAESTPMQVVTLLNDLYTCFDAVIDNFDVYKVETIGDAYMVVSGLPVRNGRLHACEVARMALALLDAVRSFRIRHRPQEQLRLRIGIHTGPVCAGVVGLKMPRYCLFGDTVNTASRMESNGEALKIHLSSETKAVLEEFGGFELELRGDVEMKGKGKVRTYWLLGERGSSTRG

COCCN1C(=O)NC(c2cccc(C(F)(F)F)c2)C(C(C)=O)=C1C (stereo not given)
inactive: Potency [1] | Potency [2] | Potency [3] | Potency [4] | Potency [5] | Potency [6]

COCCN1C=C2C(=O)C(C)(OC(=O)c3cccs3)C(=O)C=C2C=C1CCCC(=O)OC (stereo not given)
inactive: Potency [1] | Potency [2] | Potency [3] | Potency [4] | Potency [5] | Potency [6]

COC(=O)C(Cc1cc(Br)c(OC)c(Br)c1O)=NO
inactive: Potency [1] | Potency [2] | Potency [3] | Potency [4] | Potency [5] | Potency [6]

CC#CCN1c2ccccc2[C@]23CCC(=O)N(Cc4cccc(C(F)(F)F)c4)C2=NC(C(=O)OC)=C(C(=O)OC)[C@H]13
inactive: Potency [1] | Potency [2] | Potency [3] | Potency [4] | Potency [5] | Potency [6]

COc1ccc(OC)c(-c2ccccc2C=NNS(=O)(=O)c2ccc(C)cc2)c1
inactive: Potency [1] | Potency [2] | Potency [3] | Potency [4] | Potency [5] | Potency [6]

COC(=O)c1ccc(CN2C(=O)[C@]3(OCCC=C[C@@H]3C)c3c(Br)cccc32)cc1
inactive: Potency [1] | Potency [2] | Potency [3] | Potency [4] | Potency [5] | Potency [6]

CCN1C(N(C)CCOC)=NC(c2cccc(F)c2)C(C(=O)OC)=C1C (stereo not given)
inactive: Potency [1] | Potency [2] | Potency [3] | Potency [4] | Potency [5] | Potency [6]

CCCCn1c(C)cc2c(c1=O)[C@H]1O[C@](c3ccsc3)(Cc3cc(OC)c(OC)cc31)O2
inactive: Potency [1] | Potency [2] | Potency [3] | Potency [4] | Potency [5] | Potency [6]

C[C@H]1Cc2c(-c3ccccc3)nc3c(c2CO1)CN(S(=O)(=O)c1ccc(Cl)c2nonc12)CC3
inactive: Potency [1] | Potency [2] | Potency [3] | Potency [4] | Potency [5] | Potency [6]

C#CC[C@@]1(C(=O)OC)C=C[C@@H](C)[C@H](c2ccccc2Br)N1C(=O)C(F)(F)F
inactive: Potency [1] | Potency [2] | Potency [3] | Potency [4] | Potency [5] | Potency [6]

CCN1C(=S)NC(c2cccc(F)c2)C(C(=O)OC)=C1C (stereo not given)
inactive: Potency [1] | Potency [2] | Potency [3] | Potency [4] | Potency [5] | Potency [6]

C=CCN1c2ccccc2[C@]23CCC(=O)N(CC(=O)OC)C2=NC(C(=O)OC)=C(C(=O)OC)[C@H]13
inactive: Potency [1] | Potency [2] | Potency [3] | Potency [4] | Potency [5] | Potency [6]

O=C(C=Cc1ccccc1)c1ccccc1O
inactive: Potency [1] | Potency [2] | Potency [3] | Potency [4] | Potency [5] | Potency [6]

COC(=O)CC=C[C@@H](C)[C@@H](C=NO[C@@H](C)c1cn([C@H](CO)Cc2ccccc2)nn1)NS(=O)(=O)c1ccc(C)cc1
inactive: Potency [1] | Potency [2] | Potency [3] | Potency [4] | Potency [5] | Potency [6]

COCCN1C(=O)NC(c2ccccc2)C(C(=O)OC)=C1C (stereo not given)
inactive: Potency [1] | Potency [2] | Potency [3] | Potency [4] | Potency [5] | Potency [6]

COC(=O)[C@H](COC(C)(C)C)NC(=O)O[C@@H]1C(=O)c2ccc(OC)cc2O[C@H]1c1ccc2c(c1)OCO2
inactive: Potency [1] | Potency [2] | Potency [3] | Potency [4] | Potency [5] | Potency [6]

CCOC(=O)C1=CN(CCCc2cn(Cc3ccccc3)nn2)C(=O)NC1c1ccccc1 (stereo not given)
inactive: Potency [1] | Potency [2] | Potency [3] | Potency [4] | Potency [5] | Potency [6]

CCCCC1=CC2=C(c3ccco3)C(=O)C(C)(OC(=O)c3ccc(OC)cc3)C(=O)C2=CN1Cc1ccco1 (stereo not given)
inactive: Potency [1] | Potency [2] | Potency [3] | Potency [4] | Potency [5] | Potency [6]

Cc1cccc(C)c1Nc1oc(-c2ccccc2)nc1C(C)(C)C
inactive: Potency [1] | Potency [2] | Potency [3] | Potency [4] | Potency [5] | Potency [6]

COC(=O)C1=C(C)N(Cc2ccccc2)C(=O)NC1c1cccc(F)c1 (stereo not given)
inactive: Potency [1] | Potency [2] | Potency [3] | Potency [4] | Potency [5] | Potency [6]

COc1ccc(-c2nc(-c3ccccc3)oc2Nc2ccc3ccccc3c2)cc1
inactive: Potency [1] | Potency [2] | Potency [3] | Potency [4] | Potency [5] | Potency [6]

COc1cccc(CO[C@H]2C=C[C@@H](c3ccccc3)O[C@H]2CO)c1
inactive: Potency [1] | Potency [2] | Potency [3] | Potency [4] | Potency [5] | Potency [6]

CCN(CC)CCCN1C=C2C(=O)C(C)(OC(=O)C3CCCC3)C(=O)C=C2C=C1c1ccsc1 (stereo not given)
inactive: activity, negative = inhibition [1] -4.1% [at 1.12 µM] | Potency [2] | Potency [3] | Potency [4] | Potency [5] | Potency [6]

C=CCOC(=O)N[C@@H](CC(C)C)C(C(=O)OC)=C(C)NCc1ccccc1
inactive: Potency [1] | Potency [2] | Potency [3] | Potency [4] | Potency [5] | Potency [6]

CCCCC1=CC2=C(c3ccco3)C(=O)C(C)(OC(=O)c3ccc(OC)cc3)C(=O)C2=CN1CCN1CCOCC1 (stereo not given)
inactive: Potency [1] | Potency [2] | Potency [3] | Potency [4] | Potency [5] | Potency [6]
